Screening results from PubChem.
Sampled rows, rich in hits. Any-hit rate of the full collection: about 3.7%.
Tau ThT inhib: qHTS for Inhibitors of Tau Fibril Formation, Thioflavin T Binding | Microtubule-associated protein tau (Homo sapiens), P10636 | recombinant tau K18 P301L, heparin-induced fibrillization, ThT fluorescence | Potency, µM (doses to about 57.4 µM), inactives show at the highest dose activity, negative = inhibition, hits mostly inhibitors | actives 2.1% (n = 270,000); also: % is scaled to controls: 0 for no effect and ±100 for the full control effect; nearly all actives have a fitted effect of over 55% in size
Target sequence (P10636 561-689 P618L limits assumed): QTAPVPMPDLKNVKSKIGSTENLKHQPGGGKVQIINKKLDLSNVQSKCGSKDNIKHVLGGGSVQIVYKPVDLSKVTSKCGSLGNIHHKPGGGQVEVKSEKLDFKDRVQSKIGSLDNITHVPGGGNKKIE
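Heparin-induced fibrillization of the P301L-mutant K18 repeat-domain fragment of human tau was followed by ThT binding in quantitative high-throughput format.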
HTT ATP protect: qHTS Multiplex Assay to Identify Dual Action Probes in a Cell Model of Huntington: Cytoprotection (ATP); Potency, µM (doses to about 56.4 µM), inactives show cytoprotection (ATP increase), actives largely listed as activators; actives 0.14% (n = 230,000); PC12 HTT-Q103 induced, cytoprotection, ATP luminescence, 40 h; AID 1471, 2008; also: % of control where 0% means no effect; nearly all actives have a fitted effect of over 45% in size
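Stable PC12 Q103-GFP cells in serum-supplemented, phenol red-free DMEM; induction by tebufenozide at 100 nM final; compound dose series; cell viability quantified luminescently from ATP.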
HttQ103 aggreg: qHTS Multiplex Assay to Identify Dual Action Probes in a Cell Model of Huntington: Aggregate Formation (GFP); Potency, µM (highest dose often 46.1 µM), without a hit: at the top dose activity change, negative = inhibition, usual class: inhibitors; AID 1688, 2009; actives 1.1% (n = 220,000); PC12 HttQ103-GFP aggregates, Acumen cytometry, 40 h; also: % is scaled to controls: 0 for no effect and ±100 for the full control effect; nearly all actives have a fitted effect of over 60% in size
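Huntingtin Q103 exon 1–GFP aggregates in induced PC12 cells (100 nM tebufenozide) were quantified by cytometry from lysates, with compounds dosed in titration.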
Tau fluor counter: Counterscreen qHTS for Inhibitors of Tau Fibril Formation, Fluorescence Polarization; tau K18 P301L Alexa594 fluorescence, heparin fibrillization; Potency, µM (series often up to 57.7 µM), without a hit: top-dose activity change, negative = decrease; actives 0.93% (n = 280,000); also: % is scaled to controls: 0 for no effect and ±100 for the full control effect; nearly all actives have a fitted effect of over 55% in size
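Human tau K18 P301L (15 uM unlabeled, 0.24 uM Alexa 594-labeled) in 100 mM sodium acetate pH 7 with 20 uM heparin, 6 hr at 37 C. ThT 30 uM added, 1 hr ambient; Alexa 594 FP and total fluorescence read at 555/632 nm.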
Tau fibril FP: qHTS for Inhibitors of Tau Fibril Formation, Fluorescence Polarization. Microtubule-associated protein tau (Homo sapiens), P10636. K18 P301L tau heparin fibrillization, Alexa594 FP, 6 h. Potency, µM (doses to about 57.7 µM), for the others: at the top dose activity, negative = inhibition, usual class: inhibitors. actives 0.39% (n = 280,000). AID 1468, 2008; also: % is scaled to controls: 0 for no effect and ±100 for the full control effect; nearly all actives have a fitted effect of over 55% in size
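Read-out: fluorescence polarization of Alexa 594-labeled tau (0.24 uM), 555 nm excitation, 632 nm emission. Mixtures held 15 uM unlabeled K18 P301L, compound and 20 uM heparin, pH 7 acetate buffer, incubated 6 hr at 37 C.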
* = called active by the depositor; ? = inconclusive; · = no result shown; [ ] = another dose, or the depositor's remark. Calls follow the shape of the dose curve; as a rule, active = well fitted curve in the direction sought with a large enough effect; inconclusive = small, poorly fitted or top-dose-only effect, or another doubt; inactive = no such curve, though single readings can be large; an effect the other way counts as inactive or inconclusive. Potency is read from the fitted curve at half-maximal effect.

SMILES	Tau ThT inhib	HTT ATP protect	HttQ103 aggreg	Tau fluor counter	Tau fibril FP
CC(C)[C@@]1(NC(=O)[C@@H]2C[C@H]3c4cccc5[nH]cc(c45)C[C@@H]3N(C)C2)O[C@@]2(O)[C@H]3CCCN3C(=O)[C@H](Cc3ccccc3)N2C1=O	?	?	·	13µM*[quencher]	0%
N#CC(C#N)=Cc1ccc(C=C(C#N)C#N)cc1	20µM*	-33%[10 µM]	-21%[9.22 µM]	-21%	?
O=C(Nc1ccc(Cl)c(C(F)(F)F)c1)NC1CC2CCCC(C1)N2Cc1ccccc1 (stereo unspecified)	-12%	-12%	-8%	?	28µM*
COc1cc(-c2nc3ccc(Cl)cn3c2Nc2ccc3c(c2)OCCO3)ccc1O	?	·	·	10µM*[quencher]	13%
COc1cc(/C=C2/C(=O)N(c3ccccc3)N=C2C)ccc1OS(=O)(=O)c1ccccc1	14µM*	-17%[10 µM]	?	?	-22%
CC(C)(C)NC[C@H](O)c1ccccc1Cl	·	15%[1.9 µM]	·	·	·
CCN1C(=O)C(=Cc2ccc(N3CCOCC3)o2)C(=O)N(CC)C1=S	18µM*	11%[10 µM]	20%[9.22 µM]	-28%	-10%
O=C1C=C2C=C[C@H]3C[C@@]2(O1)[C@H]1CCCCN31	·	6.3µM*	·	·	·
CN1/C(=C\C=Nc2ccccc2)C(C)(C)c2ccccc21	?	8%	-12%	?	-12%
CC[C@@H]1CN2CC[C@@H]1C[C@H]2[C@@H](O)c1ccnc2ccc(OC)cc12	·	27%	·	·	·
c1ccc(CNc2c3c(nc4ccccc24)CCC3)cc1	-3%	-71%[10 µM]	4.5µM*	-9%	2%
COP(=O)(CC(=O)O)c1ccccc1 (stereo unspecified)	-4%	-6%	6%	-6%	-15%
Cc1cc(O)c2c(c1)C(=O)c1cc(O)cc(O)c1C2=O	10µM*	-14%[1.9 µM]	·	16µM*[quencher]	11%
NC(=O)CSP(=O)(c1ccccc1)c1ccccc1	28µM*	-2%	-5%	-15%	?
O=C1C=CC(=O)C=C1	-6%	-34%	·	-11%	-2%
Cc1ccccc1-n1c(O)c(/C=N/Nc2nc3c(c(=O)n(C)c(=O)n3C)n2C)c(=O)[nH]c1=S	?	13%[10 µM]	-7%	-14%	?
CC[C@H]1C(=O)OC[C@@H]1Cc1cncn1C	·	10%	·	·	·
CCCCC/C=C\C/C=C\C/C=C\C/C=C\CCCC(=O)N(Cc1ccc(O)c(Cl)c1)Cc1ccc(O)c(Cl)c1	14%	-35%	·	6%	-2%
CC1(C)N=C(N)N=C(N)N1c1cccc(C(=O)Nc2ccc(S(=O)(=O)F)cc2)c1	·	-10%[10 µM]	·	·	·
COc1cc([C@@H](O)CN)ccc1O	·	-2%[1.9 µM]	·	·	·
CCSCC[C@H](N)C(=O)O	·	-2%[10 µM]	·	·	·
O=C1C=CC(=O)C(Cl)=C1	11µM*	-6%	·	?	16µM*
CC1(C)C(=O)C=C[C@@]2(C)C1CC(O)[C@]1(C)C2CC[C@@]2(C)C(c3ccoc3)OC(=O)C3O[C@]312 (stereo partly specified)	?	0.79µM*	·	-10%	-12%
COc1ccc(-c2cc(-c3ccccc3)[n+](C)c(-c3ccccc3)c2)cc1	9%	-54%[10 µM]	7.1µM*	10%	0%
COC(=O)C1=CO[C@@H](C)[C@@H]2CN3CCc4c([nH]c5cc(OC)ccc45)[C@@H]3C[C@H]12	22µM*	-6%	·	?	-8%
SMILES	Tau ThT inhib	HTT ATP protect	HttQ103 aggreg	Tau fluor counter	Tau fibril FP
CCCN1CCc2cccc3c2[C@@H]1Cc1ccc(O)c(O)c1-3	·	6%[1.9 µM]	·	·	·
CCOC(=O)[C@]1(C#N)[C@@H]2C=CC(C(C)=O)=CN2[C@@H](C(N)=O)[C@@H]1c1ccsc1	32µM*	-3%	6%	-26%	?
CCN1C[C@@]2(COC(=O)c3ccccc3N3C(=O)C[C@H](C)C3=O)CC[C@H](OC)[C@@]34[C@@H]5CC6[C@@H](OC)C[C@@](O)([C@H]5[C@H]6OC)C(O)([C@@H]13)[C@@H](OC)[C@H]24	·	7%	·	·	·
CC1(C)[C@@H]2CC[C@]1(C)CN(CCC[N+](C)(C)C)C2	·	-11%[10 µM]	·	·	·
CC1CCN(S(=O)(=O)c2ccc(NN=C(C#N)C#N)cc2)CC1	14µM*	14%	16µM*	?	-2%
CC1Oc2cc3c(-c4c(O)cc(O)c5c(O)c6c(cc45)OC(C)C(C)C6=O)c(O)cc(O)c3c(O)c2C(=O)C1C (stereo unspecified)	13µM*	-52%[10 µM]	-38%[9.22 µM]	13µM*[quencher]	?
Cc1ccc2nc(N3CCN(C)CC3)[nH]c2c1	3%	-16%	7%	0%	-5%
CN1C[C@H](C(=O)N[C@]2(C)O[C@@]3(O)[C@H]4CCCN4C(=O)[C@H](Cc4ccccc4)N3C2=O)C[C@H]2c3cccc4[nH]cc(c34)C[C@@H]21	?	?	·	7.1µM*[quencher]	7%
CC(C)CN(CC(C)C)c1ccc(C=C2C(=O)NC(=S)NC2=O)cc1[N+](=O)[O-]	25µM*	-14%	3%	?	?
CN1C[C@H](C(=O)N[C@@]2(C)O[C@@]3(O)[C@H]4CCCN4C(=O)[C@@H](Cc4ccccc4)N3C2=O)C=C2c3cccc4[nH]cc(c34)C[C@@H]21	·	-11%[10 µM]	·	·	·
CC1(C)C(O)CC(O)[C@]2(C)C1CC(O)[C@]1(C)C2CC[C@@]2(C)C(c3ccoc3)OC(=O)C3O[C@]312 (stereo partly specified)	-4%	4%	·	-8%	-5%
Nc1c(C(=O)Nc2ccc([As](=O)(O)O)cc2)cnc2nnnn12	·	8%[10 µM]	·	·	·
C=CCN1CCc2cccc3c2C1Cc1ccc(O)c(O)c1-3 (stereo unspecified)	14µM*	12%	·	14µM*[quencher]	?
